Source: PubChem BioAssay
CHO-K1 Ca PAM: nonselective calcium activators in parental CHO-K1 cells, primary screen, counter-screen for M1 PAM project, cell-based, Fluo-8 calcium fluorescence, full deck, 1536-well. ATP EC20; 0% at ATP EC20, 100% at ATP max. activation, % at 3 µM. 0.02% of 360,000 active;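 active = activation above the run cutoff, the mean activation of all test compounds plus 3 SD, cut at about 40% in these data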;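 also: peak over basal fluorescence ratio in a 140 s read after ATP addition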
M1 ag parental: counter-screen for M1 agonists: effect in parental CHO-K1 cells; Fluo-8 calcium fluorescence; scaled to maximal ATP response, vehicle zero; activation, % at 3 µM; 0.48% of 360,000 active; in the data active = activation above about 15%;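 also: untransfected CHO-K1 host cells lacking M1 receptor as counterscreen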
M4 PAM: human M4 muscarinic receptor positive allosteric modulators, primary screen, CHO-K1 cells, Fluo-8 calcium fluorescence | Muscarinic acetylcholine receptor M4 (Homo sapiens), P08173 | CHO-K1 hM4/Gqi5, ACh EC20; 0% = ACh EC20, 100% = maximal ACh | activation, % at 3 µM | 0.4% of 360,000 active | AID 624126, 2012;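 active = activation above its plate's cutoff, the mean activation of sample wells plus 3 SD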
Target sequence (P08173 whole entry, looked up): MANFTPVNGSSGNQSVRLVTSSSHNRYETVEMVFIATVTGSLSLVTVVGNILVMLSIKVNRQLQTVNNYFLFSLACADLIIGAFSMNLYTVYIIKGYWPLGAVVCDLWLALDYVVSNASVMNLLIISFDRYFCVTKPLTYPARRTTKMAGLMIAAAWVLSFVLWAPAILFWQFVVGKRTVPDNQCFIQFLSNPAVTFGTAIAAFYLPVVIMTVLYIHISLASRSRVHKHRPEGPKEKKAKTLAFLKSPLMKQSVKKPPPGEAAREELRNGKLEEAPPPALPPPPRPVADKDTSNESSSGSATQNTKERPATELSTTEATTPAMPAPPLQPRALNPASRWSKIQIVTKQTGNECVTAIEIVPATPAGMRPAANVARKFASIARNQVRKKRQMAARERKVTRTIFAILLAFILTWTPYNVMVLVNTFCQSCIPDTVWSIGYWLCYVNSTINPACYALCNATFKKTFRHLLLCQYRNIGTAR
M4 ag: human M4 muscarinic receptor agonists, primary screen, CHO-K1 cells, Fluo-8 calcium fluorescence | CHO-K1 hM4/Gqi5; vehicle 0%, full acetylcholine response 100% | AID 624127, 2012 | 0.14% of 360,000 active | activation, % at 3 µM | Muscarinic acetylcholine receptor M4 (Homo sapiens), P08173;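 active = activation above the run mean over all test wells plus 3 SD, cut at about 32% in these data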;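 also: peak over basal fluorescence ratio per well then scaled between controls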
M4 antag: human M4 muscarinic receptor antagonists, primary screen, CHO cells, Fluo-8 calcium fluorescence | Muscarinic acetylcholine receptor M4 (Homo sapiens), P08173 | CHO-hM4 cells, ACh EC80 | inhibition, % at 3 µM | 0.73% of 360,000 active;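 active = inhibition above its plate's cutoff, the mean inhibition of sample wells plus 3 SD, cut at about 27% in these data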
CHO-K1 Ca antag: counter-screen for M1 antagonists: effect in parental CHO-K1 cells | ATP-induced calcium, Fluo-8 fluorescence | inhibition, % at 3 µM | 0.6% of 360,000 active;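 active = inhibition above a per-plate cutoff, the plate's mean sample inhibition plus 3 SD, cut at about 24% in these data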
Large screens that a line does not name were inactive. Shown are actives, neighbours in structure and some others; about 2% of the full set was active somewhere.

O=C(O)c1ccc(-c2ccc(/C=N/Nc3ccc([N+](=O)[O-])cc3)o2)cc1	none
O=C(CCCCCn1c(=S)[nH]c2ccc(N3CCOCC3)cc2c1=O)NCc1cccc(Cl)c1	none
Nc1ncnc2c1ncn2C1OC(C(=O)NC2CC2)C(O)C1O (centres undefined)	M4 antag 36
COc1ccc(C(=O)NCCNc2ccccc2[N+](=O)[O-])cc1	none
O=C1CC(O)(C(F)(F)F)Oc2c1ccc1ccccc21 (centres undefined)	M1 ag parental 27.5
CN1C(=O)/C(=C\c2ccc(N(C)C)cc2)OC1=S	M1 ag parental 29.9, CHO-K1 Ca antag 26.7
CNc1ccc(Br)cc(C(=O)/C=C/c2cc(OC)ccc2OC)c1=O	none
C#CCOCCOCCOCCNc1nc(N2CCN(C(=O)CCCCCCCCCCNC(=O)[C@H]([C@@H](C)CC)n3cc(CCCCCN)nn3)CC2)nc(N2CCN(C(=O)CCCCCCCCCCNC(=O)[C@H]([C@@H](C)CC)n3cc(CCCCN=C(N)N)nn3)CC2)n1	none
CN(CC(=O)NC1CC1)S(=O)(=O)c1cc(Cl)ccc1Cl	none
Cc1ccc2nc(-c3ccc(F)cc3)c(Cc3cccc(Cl)c3)n2c1	CHO-K1 Ca antag 32.0
COCCNC(=O)/C(C#N)=C/c1ccc(N2CCOCC2)o1	none
COc1ccc([C@@H]2C[C@H]3[C@@H](CN2S(=O)(=O)c2ccccc2)C(=O)C[C@@H](c2cccc(Cl)c2)N3S(=O)(=O)c2ccc(C)cc2)cc1	CHO-K1 Ca antag 24
O=C(Nc1ccc(Cl)cc1)N[C@H]1CC[C@H](CCn2cc(-c3ccccc3F)nn2)O[C@@H]1CO	none (no result: CHO-K1 Ca PAM, M1 ag parental, CHO-K1 Ca antag)
Cc1c(C(=O)OC(C)CCN(C)C)oc2ccccc12 (centres undefined)	M4 antag 31
CN(CCCC1CCCC1)C(=O)c1cc(COc2ccc(F)cc2F)on1	none
CCCCS(=O)(=O)/C=C\C=C/S(=O)(=O)CCCC	M4 antag 37.2
Cc1ccccc1-c1nc2cc(NC(=O)C3CC3)ccc2o1	none
O=C(CCC(=O)N(CC(=O)NC1CCCCC1)Cc1cccs1)Nc1nccs1	none
Cc1[nH]c(C)c(S(=O)(=O)NCc2ccc(N(C)C)cc2)c1C(=O)N1CCCC1	M4 PAM 18
O=C(C1CCCCC1)N1CCN=C1SCc1cccc([N+](=O)[O-])c1	M4 antag 32
COc1ccc(C2=NOC3(CC(=O)N(c4ccc(F)cc4)C3=O)C2)cc1 (centres undefined)	M4 PAM 34.7
NC(c1csc(NC(=O)Nc2ccccc2)n1)C1CCCCC1 (centres undefined)	none
COc1ccc(C2=NOC3(CC(=O)N(c4ccc(F)cc4)C3=O)C2)c(OC)c1 (centres undefined)	none
C#CCOCCOCCOCCNc1nc(N2CCN(C(=O)CCCCCCCCCCNC(=O)Cn3cc(CCCCCN)nn3)CC2)nc(N2CCN(C(=O)CCCCCCCCCCNC(=O)[C@H]([C@@H](C)CC)n3cc(CCCCN=C(N)N)nn3)CC2)n1	M4 antag 41
O=C1/C(=C\c2c(NCCOCCO)nc3ccccn3c2=O)SC(=S)N1Cc1ccco1	M1 ag parental 20
COCCC(=O)N1CCC(Oc2ccc(C(=O)N3C[C@@H]4CCC[C@H]3C4)cc2)CC1	none
COc1cccc(C(=O)CSc2nc3cccnc3n2C)c1	none
CC(C)CNc1ncnc2c1ncn2[C@H]1CN(CCN2CCOCC2)C[C@@H](CO)O1	none
O=C(C1COc2ccccc2O1)N1CCCCC1 (centres undefined)	CHO-K1 Ca antag 23.9
CC1Cc2ccccc2N1CC(=O)NC(=O)NC1CCCCC1 (centres undefined)	none
COc1ccccc1OCCNC(=O)C1CC(=O)N(c2cccc(SC)c2)C1 (centres undefined)	none
Clc1ccc(Sc2ccc(/C=N/n3cnnc3)o2)cc1	M4 PAM 24.4
COc1cc(C2C(C#N)=C(N)OC3=C2C(=O)CC(C)(C)C3)cc2c1OCO2 (centres undefined)	none
Oc1ccc(Nc2nc(-c3ccccc3)nc3ccccc23)cc1	none
CCn1nc(C(=O)OCC(=O)N2CC(=O)Nc3ccccc32)c2ccccc2c1=O	M4 PAM 22.5
COC(=O)c1cc2c(ccn2-c2ccc(F)cc2)n1Cc1ccc(OC(C)=O)cc1	M1 ag parental 20.9
CCOc1ccc2nc(SCC(=O)c3ccc(O)cc3O)sc2c1	none
CS(=O)(=O)N1CCN(c2ccccc2NC(=O)c2ccc3c(c2)OCCO3)CC1	M1 ag parental 19
COc1cc(NC(=O)c2cccc3c(-c4cnn(C)c4)coc23)cc(OC)c1OC	none
COc1cc(C)ccc1OCc1cc(C(=O)N(Cc2c(C)nn(C)c2C)C2CC2)no1	M1 ag parental 18
CC1CN(Cc2nc3c(c(=O)n(C)c(=O)n3C)n2CCN2CCOCC2)CC(C)O1 (centres undefined)	none
COc1ccc(CCNS(=O)(=O)c2cc3c4c(c2)CCN4C(=O)CC3)cc1	none
C/C(Sc1nnc(Cc2ccccc2)o1)=C(\O)c1ccccc1	none
COc1ccc(CNc2nc(SCC(=O)NCc3ccco3)nc3ccccc23)cc1	M1 ag parental 16
O=C(C1CCN(Cc2ccc(Cl)cc2)CC1)N1CCN(C(c2ccccc2)c2ccccc2)CC1	M4 antag 73.9
CCCCSc1nc2c(cc1C#N)CCC2	none
O=C(c1ccc(Cl)cc1)N1CCN(c2ccc([N+](=O)[O-])c(NCc3cccnc3)c2)CC1	M4 PAM 26
CCOc1ccc(S(=O)(=O)Nc2nc3ccccc3nc2-n2ccc(=NC(=O)c3ccccc3C)cc2)cc1	M1 ag parental 24, CHO-K1 Ca antag 25
CC1(C)Cc2cccc(OCC(=O)Nc3cc(C(F)(F)F)ccc3N3CCOCC3)c2O1	CHO-K1 Ca antag 30
Cc1nnc(NC(=O)CSc2nc3ccccc3o2)s1	M4 PAM 31.8
CC(C)C[C@H]1CNC(=O)C(=O)N1C[C@@H]1CCCN1C[C@H](Cc1ccccc1)N1C[C@H](Cc2ccccc2)N(CCc2ccccc2)C(=O)C1=O	none
CC(C)NC(=O)C1CCN(C2CCN(C(=O)c3ccc4cccc(F)c4n3)CC2)CC1	none
CN(C)CCCN(C(=O)CCc1ccccc1)c1nc2c(F)cccc2s1	M1 ag parental 18
CCC(=O)OCC(=O)Nc1cc([N+](=O)[O-])ccc1Cl	none
